# Compound activity deposited in PubChem by National Center for Advancing Translational Sciences (NCATS).
# GRP78 ERSR act: induces the endoplasmic reticulum stress response in human glioma cells. actives 0.02% (n = 420,000). Potency, µM, for the others: at the highest dose activation, actives largely listed as activators. U87-MG GRP78 promoter luciferase reporter, 16 h; note: series mostly up to about 76 µM; % of control where 0% means no effect; nearly all actives have a fitted effect of over 35% in size
#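 Stably transfected U87-MG human glioma cells carrying a GRP78-based luminescent sensor were seeded at 1000 cells/well, pin-dosed with compounds and incubated 16 h. Luciferase reagent was then added, and end-point luminescence was read after 10 min at room temperature.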
# 12-LOX inh: inhibitors of human 12S-lipoxygenase ALOX12 | purified 12hLO, xylenol orange hydroperoxide absorbance | Potency, µM (titrated, usually from 108 µM), for the others: at the top dose activity change, negative = inhibition, actives largely listed as inhibitors | actives 1.1% (n = 580,000); note: % is set by controls: 0 for no effect and ±100 for the full control effect
#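 Hydroperoxide product was detected by ferrous iron/xylenol orange as the 573 to 405 nm absorbance ratio. Arachidonic acid at 40 uM (final) was turned over for 30 min at room temperature by 150 nM human 12hLO, pH 7.0 Hepes buffer, after 15 min compound preincubation.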
# VDR inh: inhibitors of human vitamin D receptor; VDR-SRC2-3 peptide fluorescence polarization, 2 h; actives 0.93% (n = 400,000); Potency, µM, inactives show max response, negative = inhibition, most hits filed as inhibitors; P11473; note: % is set by controls: 0 for no effect and ±100 for the full control effect
# Target sequence (P11473 whole entry, looked up): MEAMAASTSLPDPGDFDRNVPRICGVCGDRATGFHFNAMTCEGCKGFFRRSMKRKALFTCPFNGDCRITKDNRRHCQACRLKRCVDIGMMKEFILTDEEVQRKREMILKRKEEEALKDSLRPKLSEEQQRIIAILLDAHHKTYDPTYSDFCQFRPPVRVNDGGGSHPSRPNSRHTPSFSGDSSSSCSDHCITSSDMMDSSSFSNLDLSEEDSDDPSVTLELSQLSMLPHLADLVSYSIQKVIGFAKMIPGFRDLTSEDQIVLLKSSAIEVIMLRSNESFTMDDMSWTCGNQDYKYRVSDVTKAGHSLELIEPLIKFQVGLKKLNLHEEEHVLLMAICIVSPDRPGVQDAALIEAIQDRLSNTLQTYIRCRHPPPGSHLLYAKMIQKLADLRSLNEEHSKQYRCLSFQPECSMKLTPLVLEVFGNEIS
#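 The screen uses fluorescence polarization to detect compounds that interfere with recruitment of the SRC2-3 coactivator peptide to VDR; plates are read after 2 h at room temperature.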
# Sfp PPTase inh: blocks B. subtilis Sfp PPTase activity | Q9F4F7 | Biochemical Sfp PPTase activity, qHTS | Potency, µM, inactives show largest response in the series, negative = inhibition, actives largely listed as inhibitors | actives 3.5% (n = 310,000) | AID 1490;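 note: the enzyme is Sfp with the accession as filed and its product quenches rhodamine fluorescence; 0% = enzyme reaction without inhibitor and -100% = no enzyme wells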
#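 Sfp 15 nM + cpd, 15 min RT; start w/ rhodamine-CoA 5 uM, BHQ-2-YbbR 12.5 uM (final); 50 mM Hepes pH 7.6, 10 mM MgCl2, 0.01% NP-40, 0.01% BSA; read 525/598 nm at 0 and 30 min.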
# G9a block: blocks human histone lysine methyltransferase G9a | Q96KQ7 | G9a H3K9 monomethylation, AlphaScreen, 2 h | Potency, µM (top dose mostly 102 µM), inactives show at the top dose activity, negative = inhibition, most hits filed as inhibitors | actives 8.8% (n = 350,000) | AID 504332; note: % is set by controls: 0 for no effect and ±100 for the full control effect; nearly all actives have a fitted effect of over 75% in size
# Target sequence (Q96KQ7 913-1193 limits assumed): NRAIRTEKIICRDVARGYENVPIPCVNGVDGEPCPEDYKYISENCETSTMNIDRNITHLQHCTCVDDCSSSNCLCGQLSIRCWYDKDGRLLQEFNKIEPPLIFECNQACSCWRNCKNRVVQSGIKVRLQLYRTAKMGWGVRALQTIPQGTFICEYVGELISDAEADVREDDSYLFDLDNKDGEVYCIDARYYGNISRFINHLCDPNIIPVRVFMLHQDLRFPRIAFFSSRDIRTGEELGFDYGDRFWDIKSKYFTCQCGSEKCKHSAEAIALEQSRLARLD
#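 Using a bead-based AlphaScreen, monomethylated H3K9 product from 2 h room-temperature reactions (G9a 20 nM, peptide 500 nM, SAM 20 uM) was detected with 0.5 ug/mL rabbit anti-H3K9me1 antibody.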
# * = called active by the depositor; i = inactive; ? = inconclusive; nt = no result shown; ! = repeats disagree; [ ] = dose if it differs, or a comment. This is one part of a sample in which hits are shown more often than they occur. Calls come from the whole dose curve; as a rule, active = well fitted curve in the direction sought with a large enough effect; inconclusive = small, poorly fitted or top-dose-only effect, or another doubt; inactive = no such curve, though single readings can be large; an effect the other way counts as inactive or inconclusive. Potency is the fitted concentration of half-maximal effect.
SMILES,GRP78 ERSR act,12-LOX inh,VDR inh,Sfp PPTase inh,G9a block
CC1CCCN(c2ccc(C(=O)NCc3ccc4c(c3)OCO4)cc2[N+](=O)[O-])C1 (configuration not stated),-3%,1%,-9%,3%,14µM*
COc1ccc(C(=S)N2CCOCC2)cc1OC(=O)c1ccc(C)cc1,-9%,-26%,7%,-1%,45µM*
O=C(CCl)Nc1ccc(N2CCCCCC2)cc1,-10%,?,10%,-9%,16µM*
CCOc1ccc(C(=O)NCC(=O)OCc2cc(C(C)=O)ccc2OC)cc1,2%,-13%,-8%,-7%,45µM*
Cc1nc2ccccn2c1C(=O)N/N=C/c1ccc([N+](=O)[O-])cc1,0%,nt,-8%,7%,-23%
COP(=O)(OC)c1nc(-c2cccc([N+](=O)[O-])c2)oc1NCc1ccc(C)cc1,nt,-25%,nt,nt,nt
Cc1ccc(-c2ccc(S(=O)(=O)N3CCCC3)cc2)cc1,-2%,-3%,-15%,11%,?
Cn1cc(CN[C@H]2[C@H](O)[C@H](O)C[C@@H]2c2cccnc2)c2ccccc21,nt,45µM*,nt,nt,nt
Cc1ccccc1NC(=O)C(NS(=O)(=O)c1ccc2c(c1)c(=O)n(C)c(=O)n2C)c1ccccc1 (configuration not stated),-4%,-1%,6%,0%,?
CCCc1sc(C(=O)Nc2ccccc2O)cc1CC,nt,13µM*,nt,nt,nt
CN(CCCNC(=O)c1ccccc1)CC(F)(F)F,nt,11%,nt,nt,nt
COc1ccc(CN[C@H]2[C@H](O)[C@H](O)C[C@@H]2c2ccccc2)cc1,nt,57%[176 µM],nt,nt,nt
O=C(CCCOC(=O)c1cc(Cl)ccc1Cl)c1ccc(Br)cc1,nt,5%,nt,nt,nt
O=C(O)c1cccc(Cn2c(Cl)c(/C=N/NC(=O)c3ccc(O)cc3)sc2=O)c1,3%,-3%,4%,25%,?
COc1cc2ncc(C(=O)c3ccc(C)cc3)c(N3CCCCC3)c2cc1OC,-2%,?,-21%,nt,8.9µM*
Cc1nc(-c2ccccn2)nc(SCC(=O)N2CCOCC2)c1Cl,-6%,-15%,-8%,16µM*,20µM*
CC(=O)Nc1ccccc1C(=O)N1CCN(C(c2ccccc2)c2ccccc2)CC1,nt,-30%,nt,nt,nt
O=C1C(=O)N(Cc2ccncc2)C(c2cccc(O)c2)/C1=C(\O)c1ccc2c(c1)OCCO2 (configuration not stated),6%,?,1%,-12%,45µM*
COc1ccc(OC)c(-c2cc(C3CCN(c4ncccc4[N+](=O)[O-])CC3)[nH]n2)c1,-8%,0%,-4%,0%,35µM*
OC1(c2cccc3ccccc23)CCN(Cc2ccccc2)C1 (configuration not stated),nt,-12%,nt,nt,nt
O=C(O)[C@H]1NCCC[C@H]1C(=O)O,-1%,nt,-3%,nt,6.7µM*!
S=c1[nH]c(-c2ccccc2)cs1,2%,2µM*,?,79µM*,1.4µM*
CCc1ccc(NC(=O)C2CCn3c(C(=O)c4ccccc4)ccc32)cc1 (configuration not stated),nt,3%,nt,nt,nt
COc1ccc(CCNC(=O)COC(=O)Cn2cnc3ccccc3c2=O)cc1,8%,0%,-6%,22%,7%[12.7 µM]
OCCNc1nc(Nc2ccccc2)nc2ccccc12,32µM*,-120%,-4%,-3%,?
SMILES,GRP78 ERSR act,12-LOX inh,VDR inh,Sfp PPTase inh,G9a block
O=C(CSc1ccc(-c2cccnc2)nn1)Nc1ccccc1F,0%,?,-24%,-6%,nt
COc1cccc(NC(=O)CN(C)C(=O)c2cccc(S(=O)(=O)N3c4ccccc4CC3C)c2)c1 (configuration not stated),-4%,-7%,-2%,nt,16µM*
Cc1ccc(-c2nnc(Nc3cccc(Br)c3)c3ccccc23)cc1S(=O)(=O)N1CCN(C)CC1,-4%,5%,2%,nt,-51%[59 µM]
COCc1cn(C[C@H]2C[C@@H](NCc3cccnc3)[C@H](O)[C@@H]2O)nn1,nt,22µM*,nt,nt,nt
COc1ccccc1C(=O)Nc1c(NC2CCCCC2)c2ccccc2oc1=O,nt,-13%,nt,nt,nt
CC(=O)N1CCc2cc(S(=O)(=O)CCC(=O)N3CCC(CCOc4ccccc4)C3)ccc21 (configuration not stated),nt,-1%,nt,nt,nt
[O-]/C(=C(\C(=S)NCc1ccc2c(c1)OCO2)[n+]1ccccc1)c1ccc(Cl)s1,0%,-19%,?,40µM*,28µM*
CCNc1nc(NC(N)=S)nc(NC(C)(C)C)n1,-2%,?,10%,32µM*,3.5µM*
O=C1c2cccc3c(N4CCOCC4)c([N+](=O)[O-])cc(c23)C(=O)N1c1cccc2ccccc12,-5%,4%,8%,-17%,11µM*
COc1ccc(CNC(=O)c2ccc3ccccc3n2)cc1,-1%,0%,-8%,1%,44%
CCCn1c(CSc2nnc(C3CC3)n2C2CC2)nc2cc(S(=O)(=O)N(C)C)ccc21,nt,-42%,nt,nt,nt
CC(C)(C)c1cc(CN2CCC(O)CC2)cc(C(C)(C)C)c1O,-5%,?,4%,-16%,7.9µM*
O=S(=O)(c1ccccc1)N1CCN(CC2CC3C=CC2C3)CC1 (configuration not stated),-1%,?,-8%,8%,nt
CCCCC(=O)Nc1ccc(-c2nc3cc(CC)ccc3o2)cc1,nt,12%,nt,nt,nt
COc1ccc(C2NC(c3ccc(OC)cc3OC)C(C)C(=O)C2C)c(OC)c1 (configuration not stated),-2%,-17%,-18%,-25%,3.5µM*
COc1ccccc1/C=C(/C#N)C(=O)c1c(Cl)cccc1Cl,nt,-100%,nt,nt,nt
Cc1cc(C)n(CC(=O)O)c(=O)c1[N+](=O)[O-],-1%,-7%,?,0%,45µM*
O=C(NNC(=S)Nc1ccccc1)c1cccs1,7%,17%,-19%,19%,?
O=S(=O)(/N=C/c1c(O)ccc2ccccc12)c1ccccc1,-9%,-17%,-4%,-1%,1.4µM*
CC(=O)Nc1cccc(-c2cc(C(=O)NCc3c(C)cc(C)[nH]c3=O)c3c(c2)N(C(C)C)CCO3)c1,nt,76%,nt,nt,nt
Cc1cc(OC(C)C(=O)NCCCN(C)C)c2c(C)c(C)c(=O)oc2c1 (configuration not stated),nt,10%,nt,nt,nt
CCc1c(C)[nH]c2ccc(OC)cc2c1=O,nt,10%,nt,nt,nt
CC(C)c1ccc2c(c1)CC[C@@H]1[C@@](C)(CN)CCC[C@]21C,-3%,nt,nt,-8%,nt
CCOC(=S)N/C(=N\S(C)(=O)=O)c1ccccc1,0%,?,-24%,20µM*,16µM*
CCN(CC)CCCNC(=O)C(=O)Nc1ccc2cc[nH]c2c1,nt,2%,nt,nt,nt
Fc1ccc(Cn2cc(C(=S)N3CCOCC3)c3ccccc32)cc1,-3%,?,-2%,3%,?
Cc1cc(C)c2c(C)c(C(=O)Nc3c(C)n(C)n(-c4ccccc4)c3=O)oc2c1,0%,-5%,-8%,0%,71µM*
COc1cc(NC(=O)Cc2cccs2)cc(OC)c1,5%,0%,-8%,14%,11%[59 µM]
Cc1ccc(NC(=O)c2ncoc2-c2ccc(C)s2)c(C)c1,nt,-20%,nt,nt,nt
